The record followed here is PubChem BioAssay (NCI).

Among the test systems are NCI-H226 lung; NCI-H322M lung; HOP-62 NSCLC; NCI-H460 lung; HOP-92 NSCLC; NCI-H522 lung; A549/ATCC NSCLC; 786-0 renal; COLO 205 colon.
Common to all, as to assay: NCI-60 one-dose screen, 48 h (100 = growth as untreated, 0 = no growth, -100 = all killed)
What all share (settings): 10 µM unless noted

Compounds without any hit were thinned out: in the full panel of roughly 83,000, 20% have a hit.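 Cells were grown in 96-well plates and exposed to the test compound at a single concentration for 48 hours; results are reported as percent growth, with values below 10 considered active.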 Values without a mark were called inactive. Calls of active or inactive are those of the source.

As for `O=C(/C=C/c1cccc(OCc2ccccc2)c1)c1nc2ccccc2[nH]1`, the growth is 1.49% (active) with NCI-H226 lung; 92.3% in the experiment on NCI-H322M lung; 50.5% in the experiment on HOP-62 NSCLC; 63% with NCI-H460 lung; 22.7% in the experiment on HOP-92 NSCLC; 72.8% in the experiment with NCI-H522 lung. The growth was 39.1% in the experiment on A549/ATCC NSCLC, -60.7% (active) in the experiment with 786-0 renal and -31.7% (active) in the experiment with COLO 205 colon.

With `Cn1cc(-c2nc(N)nnc2-c2c[nH]c3ccc(F)cc23)c2cc(Br)cnc21`, the growth was 1.02% (active) in the experiment on NCI-H226 lung; 34.8% with NCI-H322M lung; 20.1% in the experiment on HOP-62 NSCLC; 0.596% (active) with NCI-H460 lung; -6.31% (active) in the experiment on HOP-92 NSCLC; -52.3% (active) in the experiment on NCI-H522 lung. The growth was 11.1% in the experiment on A549/ATCC NSCLC, 5.54% (active) with 786-0 renal and -82.9% (active) with COLO 205 colon.

With `COc1cc2nc(SCc3ccccc3)n(-c3ccc(Cl)cc3)c(=O)c2cc1OC`, the growth in the experiment with NCI-H226 lung is -27.3% (active); in the experiment on NCI-H322M lung it was 3.77% (active); in the experiment with HOP-62 NSCLC it was -69.2% (active); in the experiment with NCI-H460 lung it was -47.6% (active); in the experiment with HOP-92 NSCLC, -30.2% (active); in the experiment with NCI-H522 lung, -0.701% (active). The growth with A549/ATCC NSCLC is -50.6% (active); in the experiment with 786-0 renal, -57.2% (active); in the experiment on COLO 205 colon, 3.25% (active).

In the case of `C#CCOc1cc(N(CC)CC)ccc1C(C(=O)NC(C)(C)C)N(C(=O)C1CCc2cc(F)ccc2O1)c1ccccc1Br` (stereo not drawn), the growth in the experiment with NCI-H226 lung was 63.8%; with NCI-H322M lung it was 86.3%; in the experiment on HOP-62 NSCLC, 73.3%; with NCI-H460 lung it was 52.3%; in the experiment with HOP-92 NSCLC it was 56.4%; in the experiment on NCI-H522 lung, 47.6%. Besides, the growth with A549/ATCC NSCLC was 54.2%; with 786-0 renal, 59.4%; in the experiment on COLO 205 colon, 46.9%.

As for `CCOC(=O)C1=C(N)N(c2ccccc2)C2=C(C(=O)CC(C)(C)C2)C1c1ccc(N2CCOCC2)cc1` (stereo not drawn), the growth in the experiment with NCI-H226 lung was 89.8%; in the experiment on NCI-H322M lung it was 99.1%; with HOP-62 NSCLC, 102%; with NCI-H460 lung, 106%; with HOP-92 NSCLC, 87.7%; with NCI-H522 lung, 89.4%. Further, the growth in the experiment on A549/ATCC NSCLC is 103%; in the experiment with 786-0 renal it was 87.7%; in the experiment on COLO 205 colon, 108%.

Regarding `COc1cccc(/C=C/C(=O)c2ccc(OC)c(S(N)(=O)=O)c2)c1`, the growth with NCI-H226 lung was 53.9%; with NCI-H322M lung, 22.2%; in the experiment on HOP-62 NSCLC, 21.4%; in the experiment with NCI-H460 lung, 16.2%; with HOP-92 NSCLC, 55.9%; in the experiment with NCI-H522 lung it was -65.1% (active). Further, the figures for the growth in the experiment with A549/ATCC NSCLC, in the experiment on 786-0 renal and with COLO 205 colon were 10.3%, 14.6% and -18.4% (active), respectively.

On to `Cn1cc(-c2nc(N)nnc2-c2c[nH]c3ccc(Br)cc23)c2cc(Br)cnc21`, for which the growth in the experiment with NCI-H226 lung was 11.9%; in the experiment with NCI-H322M lung, 37.8%; with HOP-62 NSCLC, 17.8%; in the experiment on NCI-H460 lung it was -25% (active); in the experiment on HOP-92 NSCLC it was -6.93% (active); with NCI-H522 lung, -47.4% (active). For the same molecule, the growth was 12.5% in the experiment on A549/ATCC NSCLC, -10.9% (active) in the experiment on 786-0 renal and -85.3% (active) with COLO 205 colon.
